Laboratory results reported in paper PMC5540273 (PLoS ONE, 2017).

Tested on: FLT3
Conditions: concentration: 1 μM, replicates: in singlicate; n = 1
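Note: KINOMEscan kinase panel screen.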

`COc1cccc(-c2cc(-c3c[nH]nc3-c3ccccn3)ccn2)c1` [GW680338] and `Cl.c1ccc(-c2n[nH]cc2-c2ccnc(-c3ccc(CN4CCOCC4)cc3)c2)nc1` [GW776245] are the same in “%Inh” value: 0% for the first, 0% for the second.

`COc1cc2ncnc(Nc3ccc4nc(-c5ccccc5)[nH]c4c3)c2cc1OC.Cl` [GW282450] and `COc1cc2nccc(Nc3ccc(NC(=O)c4ccc(C)cc4)c(O)c3)c2cc1OC.Cl` [GW440132] are the same in “%Inh” value: 0% for the first, 0% for the second.

First: COC(=O)c1c(-c2ccccc2)c2cc(C(=O)O)ccc2c(=O)n1Cc1ccccc1
Second: COc1ccc(C2=C(Nc3cccc(C(=O)O)c3)C(=O)NC2=O)cc1 [SB-390765]
The “%Inh” value of the first is lower: 0% for the first, 23% for the second.

`Cc1cccc(-c2nc(Nc3ccncc3)c3ccccc3n2)n1` [GW855857] and `Cc1cccc(-c2cc(Nc3ccncc3)c3ccccc3n2)n1` [GSK223675] are the same in “%Inh” value: 0% for the first, 0% for the second.

`Cc1cccc(-c2nc(-c3ccc(S(C)(=O)=O)cc3)sc2-c2ccnc(NCCc3ccccc3)c2)c1` and `Cc1cc(NCC(c2ccccc2)c2ccccc2)nc(NCc2ccc(C(F)(F)F)cc2)n1` [GW497681] are the same in “%Inh” value: 0% for the first, 0% for the second.

First: CN(C)CCN(C)C(=O)c1cc(-c2ccncc2)c(-c2ccc(Cl)c(O)c2)o1.Cl.Cl [SB-710397]
Second: Cc1nnc(-c2ccc3occ(-c4ccc(S(C)=O)cc4)c3c2)[nH]1 (centres unmarked)
The “%Inh” value of the first is lower: 0% for the first, 33% for the second.

`Cn1ccc2ncnc(Oc3ccc(Nc4nc5ccccc5[nH]4)cc3)c21` and `Cc1cccc(-c2nc(Nc3cccc(C(N)=O)c3)c3ccccc3n2)n1` [GW876019] are the same in “%Inh” value: 0% for the first, 0% for the second.

First: Cc1cccc(-c2nc(C)cc(Nc3ccncc3)n2)n1 [GSK257997]
Second: CC(C)(C)c1ccc(C(=O)Nc2cn3cc(-c4cccnc4)ccc3n2)cc1
The “%Inh” value of the first is lower: 5% for the first, 65% for the second.

Compared with `Cc1ccc(NC(=O)Nc2cc(C(C)(C)C)nn2-c2ccccc2)cc1` [GSK1014915], `COc1ccccc1CNC(=O)c1cc(C(=O)c2ccccc2C)c[nH]1` [GSK364507] is lower in “%Inh” value: 98.6% for the first, 0% for the second.

Compared with `CC1=C(C(=O)Nc2cc3cn[nH]c3cc2F)C(c2ccc(C(F)(F)F)cc2)CC(=O)N1` (centres unmarked) [GSK429286], `O=C(O)COc1ncnc2cc(-c3ccc4[nH]ncc4c3)sc12` is higher in “%Inh” value: 0% for the first, 2% for the second.

`Nc1nc(-c2nccs2)c(-c2ccnc3ccccc23)s1` [GW693542] was tested, and the “%Inh” value was 2%.

Tested on: FLT4
Conditions: concentration: 1 μM, replicates: in singlicate; n = 1

First: Cn1cncc1-c1ccc2ncnc(Nc3ccc(OCc4ccccc4)cc3)c2c1 [GW320571]
Second: Cn1ccc2ncnc(Oc3ccc(Nc4nc5ccccc5[nH]4)cc3)c21
The “%Inh” value of the first is higher: 6% for the first, 0% for the second.

First: Cc1cc(-c2ccc3c(c2)CC[C@@H](N[C@@H](C)c2ccccc2)C3)cnc1N.Cl [GW412617]
Second: COc1cc2ncnc(Nc3ccc4nc(-c5ccccc5)[nH]c4c3)c2cc1OC.Cl [GW282450]
The “%Inh” value of the first is higher: 22% for the first, 0% for the second.

`Fc1cccc(COc2nnc(-c3ccc4c(c3)CCO4)o2)c1` and `O=C(Nc1n[nH]c2cc(-c3cccc(F)c3F)ccc12)C1CC1` [SB-733894] are the same in “%Inh” value: 0% for the first, 0% for the second.

First: COc1cc(Nc2nccc(N3CCC(NC(=O)Nc4cc(C)ccc4C)C3)n2)cc(OC)c1OC (centres unmarked) [GSK1379762]
Second: COc1cc2nccc(Nc3ccc(NC(=O)c4ccc(C)cc4)c(O)c3)c2cc1OC.Cl [GW440132]
The “%Inh” value of the first is higher: 14% for the first, 0% for the second.

Going from `CC(C)(C)c1ccc(C(=O)Nc2cn3cc(Cl)ccc3n2)cc1` to `CC(C)(C)c1ccc(C(=O)Nc2cn3cc(-c4cccnc4)ccc3n2)cc1`, the “%Inh” value rises from 0% to 16%.

First: COc1ccc2nc(-c3cccc(C)n3)nc(Nc3ccncc3)c2c1 [GSK204919]
Second: Cc1cccc(-c2nc(Nc3ccncc3)c3ccccc3n2)n1 [GW855857]
The “%Inh” value of the first is higher: 5% for the first, 1% for the second.

First: Cc1c(O)cccc1Nc1ccnc2ccc(C(F)(F)F)cc12.Cl [GW466413]
Second: Cc1cccc(-c2cc(Nc3ccncc3)c3ccccc3n2)n1 [GSK223675]
The “%Inh” value of the first is higher: 9% for the first, 0% for the second.

First: Cc1ccc(-c2cc(-c3c[nH]nc3-c3ccccn3)ccn2)cc1 [GW684088]
Second: COc1cccc(-c2cc(-c3c[nH]nc3-c3ccccn3)ccn2)c1 [GW680338]
The “%Inh” value of the first is lower: 0% for the first, 83% for the second.

`O=S(=O)(c1ccc(-c2ccnc3[nH]ccc23)cc1)N1CCCC1` [GSK846226] and `CCCc1ccc(S(=O)(=O)NC2CCN(c3ccnc(Nc4ccc(F)cc4)n3)C2)cc1` (centres unmarked) [GSK1379715] are the same in “%Inh” value: 0% for the first, 0% for the second.

First: Cn1ccc2ncnc(Oc3cccc(C(=O)Nc4ccccc4)c3)c21
Second: Cc1cccc(-c2nc(Nc3cccc(C(N)=O)c3)c3ccccc3n2)n1 [GW876019]
The “%Inh” value of the first is lower: 0% for the first, 10% for the second.

Going from `O=C1NC(=O)C(N2CCc3ccccc32)=C1c1ccccc1Cl` [SB-373598] to `COc1ccc(C2=C(Nc3cccc(C(=O)O)c3)C(=O)NC2=O)cc1` [SB-390765], the “%Inh” value falls from 20% to 15%.

First: COC(=O)c1c(-c2ccccc2)c2cc(OC)ccc2c(=O)n1Cc1ccccc1
Second: COC(=O)c1c(-c2ccccc2)c2cc(C(=O)O)ccc2c(=O)n1Cc1ccccc1
The “%Inh” value of the first is higher: 9% for the first, 0% for the second.

Compared with `Cc1cccc(-c2nc(-c3ccc(S(C)(=O)=O)cc3)sc2-c2ccnc(NCCc3ccccc3)c2)c1`, `Cc1cc(NCC(c2ccccc2)c2ccccc2)nc(NCc2ccc(C(F)(F)F)cc2)n1` [GW497681] is lower in “%Inh” value: 7% for the first, 0% for the second.

Going from `CN(C)CCN(C)C(=O)c1cc(-c2ccncc2)c(-c2ccc(Cl)c(O)c2)o1.Cl.Cl` [SB-710397] to `Cc1nnc(-c2ccc3occ(-c4ccc(S(C)=O)cc4)c3c2)[nH]1` (centres unmarked), the “%Inh” value rises from 7% to 18%.

Compared with `Cc1cccc(-c2nc(C)cc(Nc3ccncc3)n2)n1` [GSK257997], `Nc1nc(-c2nccs2)c(-c2ccnc3ccccc23)s1` [GW693542] is lower in “%Inh” value: 13% for the first, 0% for the second.

Compared with `Cl.c1ccc(-c2n[nH]cc2-c2ccnc(-c3ccc(CN4CCOCC4)cc3)c2)nc1` [GW776245], `O=C(O)COc1ncnc2cc(-c3ccc4[nH]ncc4c3)sc12` is lower in “%Inh” value: 14% for the first, 2% for the second.

First: Cc1ccc(NC(=O)Nc2cc(C(C)(C)C)nn2-c2ccccc2)cc1 [GSK1014915]
Second: COc1ccccc1CNC(=O)c1cc(C(=O)c2ccccc2C)c[nH]1 [GSK364507]
The “%Inh” value of the first is higher: 15% for the first, 5% for the second.

In the case of `CC1=C(C(=O)Nc2cc3cn[nH]c3cc2F)C(c2ccc(C(F)(F)F)cc2)CC(=O)N1` (centres unmarked) [GSK429286], the “%Inh” value was 11%.
